From PubChem BioAssay
A number with no mark means an inactive call. Calls of active or inactive are those of the source. Cut-off read from the data, not from the text of the source, unless noted: active = inhibition above about 36%; inactive = the rest.

Assays:
[1] = system: transactivating tegument protein VP16 (Human herpesvirus 1); test: compounds suppressing VP16-driven luciferase signal – cell-based, luminescence, single concentration, counter-screen for SRC2 inhibitor project (AID 652007); details: cell-based VP16 transactivation luciferase reporter, at 8.9 µM, hits give high values
[2] = target: Nuclear receptor coactivator 2 (Homo sapiens) (UniProt Q15596); test: inhibition of GAL4-SRC2 driven luciferase expression – cell-based, luminescence, HEK293, triplicate, confirmation (AID 652008;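 active = mean inhibition above 46.5%, the solvent-only control mean plus 3 SD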;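 note: 0% = DMSO-treated cells and 100% = Gossypol at 36 µM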); details: HEK293 GAL4-SRC2 luciferase reporter, at 8.9 µM, hits give high values
Sequence of Nuclear receptor coactivator 2 (Homo sapiens) (Q15596 whole entry, looked up, the tested form may be a part): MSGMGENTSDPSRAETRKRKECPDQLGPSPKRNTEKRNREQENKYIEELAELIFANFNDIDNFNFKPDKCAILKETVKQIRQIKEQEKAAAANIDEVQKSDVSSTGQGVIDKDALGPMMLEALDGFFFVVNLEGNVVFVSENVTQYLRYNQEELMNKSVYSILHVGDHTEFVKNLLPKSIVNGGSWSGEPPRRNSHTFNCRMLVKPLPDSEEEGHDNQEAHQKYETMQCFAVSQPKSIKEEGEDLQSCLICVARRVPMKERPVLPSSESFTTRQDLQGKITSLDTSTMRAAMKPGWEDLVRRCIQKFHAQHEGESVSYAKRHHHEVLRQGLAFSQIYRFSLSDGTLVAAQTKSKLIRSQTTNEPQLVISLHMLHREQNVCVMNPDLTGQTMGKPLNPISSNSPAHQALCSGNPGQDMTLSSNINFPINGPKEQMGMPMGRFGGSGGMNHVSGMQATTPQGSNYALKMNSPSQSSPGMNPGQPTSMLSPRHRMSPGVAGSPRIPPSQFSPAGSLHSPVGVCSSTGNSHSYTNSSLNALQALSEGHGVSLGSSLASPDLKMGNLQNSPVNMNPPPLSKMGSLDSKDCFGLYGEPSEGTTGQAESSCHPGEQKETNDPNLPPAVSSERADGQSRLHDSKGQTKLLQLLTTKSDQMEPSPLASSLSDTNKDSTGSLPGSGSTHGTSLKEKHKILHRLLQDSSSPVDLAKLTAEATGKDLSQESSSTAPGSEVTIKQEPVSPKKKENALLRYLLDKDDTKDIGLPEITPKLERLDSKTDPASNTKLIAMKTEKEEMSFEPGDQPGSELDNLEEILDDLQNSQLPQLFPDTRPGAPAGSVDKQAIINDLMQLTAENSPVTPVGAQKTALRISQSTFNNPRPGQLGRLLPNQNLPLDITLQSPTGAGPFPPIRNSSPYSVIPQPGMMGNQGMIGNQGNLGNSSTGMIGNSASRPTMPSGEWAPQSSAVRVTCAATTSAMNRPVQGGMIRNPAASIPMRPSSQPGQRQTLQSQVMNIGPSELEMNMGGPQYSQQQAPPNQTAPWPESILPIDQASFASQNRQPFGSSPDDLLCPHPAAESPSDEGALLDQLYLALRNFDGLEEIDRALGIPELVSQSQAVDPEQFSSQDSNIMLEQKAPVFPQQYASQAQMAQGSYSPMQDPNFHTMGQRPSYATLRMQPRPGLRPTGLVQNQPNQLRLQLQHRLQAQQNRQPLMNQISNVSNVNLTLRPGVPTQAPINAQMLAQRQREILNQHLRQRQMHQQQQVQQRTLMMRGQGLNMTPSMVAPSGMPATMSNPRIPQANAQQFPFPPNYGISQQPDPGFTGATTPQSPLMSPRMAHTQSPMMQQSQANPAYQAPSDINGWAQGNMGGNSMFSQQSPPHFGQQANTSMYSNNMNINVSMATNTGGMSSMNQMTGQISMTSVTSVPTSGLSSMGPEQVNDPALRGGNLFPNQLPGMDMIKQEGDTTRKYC

| SMILES | inhibition [1] | inhibition [2] |
| --- | --- | --- |
| C[C@H]1CN([C@@H](C)CO)S(=O)(=O)c2ccc(Br)cc2O[C@H]1CN(C)Cc1ccccc1F | 22.8% | 16.8% |
| CCCN1C2CCCC1CC(NC(=O)c1cccc(Cl)c1)C2 (centres undefined) | 4.37% | 40.8% |
| O=C(Nc1nnc(SCCN2CCOCC2)s1)C1CC(=O)N(c2ccccc2)C1 (centres undefined) | 1.56% | -15.8% |
| NNC(=O)c1[nH]c2ccc(Br)cc2c1-c1ccccc1 | -11.1% | -1.32% |
| COc1ccc2c(n1)Sc1nc3ccccc3nc1N2 | -80.4% | -87.5% |
| Cc1c(CCC(=O)N[C@@H](CC(C)C)C(=O)O)c(=O)oc2cc3oc4c(c3cc12)CCCC4 | 37.5% (active) | 69.8% (active) |
| COc1cc(C(=O)NCc2ccncc2)cc(Br)c1OCc1ccccc1 | 0.29% | 36.2% |
| COc1ccc(OC)c(NC(=O)CCCc2ccccc2)c1 | -5.12% | -20.9% |
| Cn1c(=O)c2c(ncn2CCOc2cccc(Br)c2)n(C)c1=O | 2.33% | 2.64% |
| CCCCc1ccc(N/C(N)=N/c2nc(C)cc(C)n2)cc1 | 30.2% | 32.1% |
| Cc1ccc(C)c(NS(=O)(=O)c2cc(C(=O)NCCSC3CCCCC3)ccc2C)c1 | -17.6% | 3.68% |
| Cc1ccc(C(=O)Nc2ccc3ccccc3c2)cc1 | -57.4% | 12.1% |
| Cc1ccc([C@@H]2C[C@H]3[C@@H](CN2S(=O)(=O)c2ccc(C)cc2)C(=O)C[C@@H](c2ccccc2F)N3S(=O)(=O)c2ccc(C)cc2)cc1 | -8.37% | -5.47% |
| O=C(CCCSc1nc2ccccc2s1)NC1=NCCS1 | 27.1% | 20.4% |
| COc1ccc(-c2nnc(SCC(=O)Oc3ccc(C)cc3)o2)cc1 | -10% | -4.18% |
| Cc1cc(C2=NNC(=NC3CC3)SC2)c(C)n1Cc1ccco1 | 78.6% (active) | 93.6% (active) |
| Cc1c(NC(=O)COC(=O)C23CC4CC(CC(O)(C4)C2)C3)c(=O)n(-c2ccccc2)n1C | 2.86% | 3.79% |
| COc1ccc2cc3cc(C(=O)Nc4ccc5c(c4)OCO5)oc3nc2c1 | -29.9% | -32% |
| CCOc1ccc(-c2nc(CSCC(=O)NCc3ccco3)c(C)o2)cc1 | -11.2% | 37% |
| CCCc1nc(SCC(=O)Nc2cc(C)on2)c2ccccc2n1 | 1.01% | 10.1% |
| O=C(Nc1ccc2nc3n(c(=O)c2c1)CCCCC3)c1c(F)ccc([N+](=O)[O-])c1F | 83% (active) | 75.5% (active) |
| CN1c2ccccc2C(C)(C)C12C=Cc1cc(O)ccc1O2 (centres undefined) | -7.85% | 23.8% |
| CCn1c(Oc2ccccc2)nc2c1c(=O)n(C)c(=O)n2C | 8.01% | 42.6% |
| CC(C)OC(=O)c1ccc(NCc2cc(O)ccc2O)cc1Cl | 19.4% | 89.1% (active) |

| SMILES | inhibition [1] | inhibition [2] |
| --- | --- | --- |
| CN1Cc2sc(NC(=S)NC(=O)c3ccccc3)c(C#N)c2CC1(C)C | 20.5% | 58.2% (active) |
| CN(Cc1ccccc1F)C(=O)C1CCC(CNS(=O)(=O)c2cccc3cccnc23)CC1 (centres undefined) | 3.95% | -2.23% |
| COc1ccc(/C=C2\SC(=S)N(CCCC(=O)NNC(=O)c3ccccc3O)C2=O)cc1 | 89.9% (active) | 93.1% (active) |
| C[n+]1cc2c3c(ccc2c2ccc4cc5c(cc4c21)OCO5)OCO3 | 96% (active) | 98.7% (active) |
| CCC(C)(C)c1ccc(Oc2ccc(NC(=O)COC(=O)C3=COCCO3)cc2)cc1 | 33.8% | 46.5% |
| CCN(CC)Cc1nc2c(c(=O)[nH]1)C(CC)(CC)Cc1ccccc1-2 | -14.9% | 6.86% |
| COC(=O)[C@H]1C[C@@]2(c3ccccc3)c3ccccc3N(S(=O)(=O)c3ccccc3)[C@H]2N1 | 6.95% | 18.3% |
| O=C(CNC(=O)c1ccc2c(c1)OCO2)Nc1cccc(Br)c1 | -13.8% | -16.3% |
| O=C(C(O)c1ccc(Br)cc1)N1CCC(Nc2ccc3[nH]ncc3c2)CC1 (centres undefined) | -4.16% | -7.36% |
| O=C(NCc1ccco1)/C(=C/c1cccc([N+](=O)[O-])c1)NC(=O)c1ccco1 | -6.26% | -17.7% |
| CCOc1ccc(-n2nc3ccc(N)cc3n2)cc1 | -14.3% | 66% (active) |
| Cc1ccc(NC(=O)c2ccc(NC(=O)C3CCCCC3C(=O)O)cc2)cc1 (centres undefined) | -56% | -17.6% |
| Oc1cccc2c(NC(=S)Nc3ccc(SC(F)F)cc3)cccc12 | -23.5% | 53.1% (active) |
| O=C(CCCN1C(=O)/C(=C/c2ccccc2Cl)SC1=S)NNC(=O)c1ccccc1 | 61.2% (active) | 73% (active) |
| CCc1ccc(/C=C2\SC(=S)N(CCC(=O)Nc3cc(C)on3)C2=O)cc1 | -41% | 16.6% |
| CCOC(=O)Cc1csc(N/N=C/c2ccc(C(F)(F)F)cc2)n1 | -7.46% | 44.6% |
| Cc1ccc(Cl)cc1N1CCN(C(=O)CCS(=O)(=O)c2ccc3c(c2)NC(=O)CO3)CC1 | 13.9% | 30.1% |
| CCOC(=O)Cc1ccc(NC(=O)c2ccc(C(C)(C)C)cc2)cc1 | -47.1% | 63.9% (active) |
| COc1cc(OC)c(-c2c3cc(O)c(=O)cc-3oc3cc(O)c(O)cc23)cc1OC | 9.48% | 3.62% |
| COc1cc(/C=C2\CC/C(=C\c3cc(OC)c(O)c(OC)c3)C2=O)cc(OC)c1O | -70.7% | -13% |
| CC(C)Oc1ccc(S(=O)(=O)N2CCCCC2)cc1NC(=O)C1CCCC1 | 11.3% | 2.87% |
| Cc1cc(C(=O)NNS(=O)(=O)c2cc(C(=O)O)ccc2Cl)c(C)n1-c1ccccc1 | 2.27% | 45.4% |
| O=C(c1ccc(NS(=O)(=O)c2cccc(F)c2)cc1)N1CCCCC1 | -7.22% | -9% |
| Clc1cccc(CN2CCN(c3ncc(Cc4ccccc4)cn3)CC2)c1Cl | -0.77% | 24.5% |

| SMILES | inhibition [1] | inhibition [2] |
| --- | --- | --- |
| CCSc1ccccc1C(=O)N1CCN(c2ccc([N+](=O)[O-])cc2)CC1 | 0.48% | 15.7% |
| O=C(NC1CC1)c1ccc(-c2nc3ccccc3s2)s1 | -51.1% | 16.9% |
| CN(c1ccccc1)S(=O)(=O)c1ccc(Cl)c(C(=O)Nc2ccncc2)c1 | 0.61% | 29.7% |
| CCn1nc(NC(=O)C(C)C)c2cc3cccc(C)c3nc21 | 3.87% | 15.9% |
| Cc1cc(=O)c2ccccc2n1Cc1ccccc1 | -10.6% | 18.6% |
| O=C(Nc1nccs1)c1cc2c(s1)CCCCC2 | 0.43% | 38.7% |
| Cc1ccc(C2CC(c3cccs3)=NN2C(=O)CCl)cc1 (centres undefined) | 6.45% | 38.9% |
| O=[N+]([O-])c1cc(Br)c(Nc2ccccc2)c([N+](=O)[O-])c1 | -21.9% | -12.5% |
| C[n+]1ccccc1/C=C/c1ccccc1Cl | -18.2% | -7.01% |
| COc1ccc(OC)c(NC(=O)C(C)OC(=O)c2cc3ccccc3[nH]2)c1 (centres undefined) | -2.68% | 17.6% |
| Cn1c(=N)n(CC(=O)c2ccc(F)cc2)c2ccccc21 | -28.2% | -22.8% |
| COc1ccc(C(=O)NC(=C(Cl)Cl)S(=O)(=O)c2ccc(C)cc2)cc1 | 3.97% | 36.6% |
| O=C(c1ccc(Cl)cc1)C(CN1CCCC1)c1ccccc1 (centres undefined) | 26.1% | 53.9% (active) |
| COc1ccc(-c2cn3cccnc3n2)cc1NC(=O)C(C)Oc1ccccc1 (centres undefined) | -18.1% | -20.2% |
| C=CCN(CC=C)C(=O)c1cccc(S(=O)(=O)N2c3ccccc3CC2C)c1 (centres undefined) | 24.9% | 28.7% |
| CCC1CCCCN1S(=O)(=O)c1ccc(NC(=O)c2nc(S(C)(=O)=O)ncc2Cl)cc1 (centres undefined) | 96.7% (active) | 72.7% (active) |
| Cn1nnnc1Sc1ncnc2scc(-c3ccc(Br)cc3)c12 | 25% | 37.2% |
| C=CS(=O)(=O)N(Cc1ccc(F)cc1)C(=C)C(=O)OC | 33.7% | -13.2% |
| O=C(O)c1ccc(Nc2nc3c(s2)CCCC3)cc1 | -31% | 10.9% |
| Cc1nc(S(=O)(=O)N(C)c2ccccc2)c(C#N)c(C)c1Cl | 3.59% | 40.9% |
| C[C@@H]1CCN(C2CC2)S(=O)(=O)c2ccc(N3CCC[C@H]3C)cc2O1 | -8.49% | -6.67% |
| CN(/C(=N\S(=O)(=O)c1ccccc1)c1ccccc1)c1ccc(O)cc1 | -3.87% | -40.4% |
| CCCCC(=O)Nc1ccc(C)c(S(=O)(=O)N2CCCCCC2)c1 | -13.7% | 18.4% |
| COc1cccc(N2CCN(C(=O)c3ccc(CS(=O)c4ccc(Cl)cc4)o3)CC2)c1 (centres undefined) | 19.7% | 14.5% |
